# According to PubChem BioAssay (NCATS):
# Inconclusive results are not listed. A number with no mark means an inactive call. The source made the active and inactive calls.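 How the source made its calls: active means compounds whose dose-response curve shows a full or clear partial loss of cell viability, called from curve shape rather than a numeric limit; inconclusive means weak partial curves or an effect only at the top dose; inactive means no dose-dependent loss of viability.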
# Assay: Cell Viability - Hek293 (AID 427);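 further: cells exposed to compound for 40 hours at 37 °C before reading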
# Conditions: qHTS
# Description: NIH Chemical Genomics Center [NCGC]
# NIH Molecular Libraries Screening Centers Network [MLSCN]
# National Institutes of Environmental Health Sciences [NIEHS]
# National Toxicology Program [NTP]
# We have developed a 1536-well cell-based assay for quantitative high throughput screening (qHTS) against a number of cell lines to determine in vitro cytotoxicity of small molecules. This particular assay uses the Hek 293 cell line which is derived from human embryonic kidney cells (transformed with adenovirus).
# NCGC Assay Protocol Summary:
# The CellTiter-Glo luminescent cell viability assay (Promega) is a homogeneous method to measure the number of viable cells in culture. The end point readout of this assay is based on quantitation of intracellular ATP, an indicator of metabolic activity, using the luciferase reaction. Luciferase catalyzes the oxidation of beetle Luciferin to oxyluciferin and light in the presence of ATP. The luminescent signal is proportional to amount of ATP present.
# Using the CellTiter-Glo luminescent cell viability assay, the amount of cellular ATP was measured in the Hek293 cell line with complete culture medium following compound treatment for 40 hours. The assay was performed in opaque white Kalypsys 1536-well plates. In the screen, tamoxifen and doxorubicin were used as positive controls. Library compounds were measured for their ability to cause acute toxicity in the cell line, as reflected by a decrease in intracellular ATP levels, in a concentration-dependent manner. Data were normalized to the controls for basal activity (DMSO only) and 100% inhibition (100 uM tamoxifen). AC50 values were determined from concentration-response data modeled with the standard Hill equation.
# qHTS protocol fo CellTiter Glo Hek 293 cellular assay
# [Step] [Parameter] [Value] [Description]
# 2. Time; 5 hr; 37 °C incubation
# 4. Controls; 23 nL; Tamoxifen 0.34 uM to 100 uM & Doxorubicin 0.02 nM to 100 uM
# 5. Time; 40 hr; 37 °C incubation
# 6. Reagent; 5 uL; CellTiter Glo reagent
# 7. Time; 20 min; Room Temperature
# 8. Detection; Luminescence; Viewlux plate reader
# Keywords: cell viability, cytotoxicity, Hek293 cell line, luminescence, NTPHTS, NTPHTS_NCGC, NIEHS, EPA, DSSTox, MLSMR, MLSCN, NIH Roadmap, qHTS, NCGC
# Potency means the concentration at half of the fitted maximal effect.
row,SMILES,Potency
1,CCO,> 92 µM
2,O=C1CCc2ccccc2O1,> 92 µM
3,Nc1ccc(S(=O)(=O)O)cc1,> 92 µM
4,CC(C)=CCCC(C)CCO (stereo not given),> 92 µM
5,COc1ccc2nc(N)sc2c1,> 92 µM
6,CCCCCCCCCCCCCC(=O)O,> 92 µM
7,c1ccc2c(c1)[nH]c1ccccc12,> 92 µM
8,OCCNCCO,> 92 µM
9,CCCCCCCCCCCC(=O)O,> 92 µM
10,C=C(C)C1CC=C(C)C(O)C1 (stereo not given),> 92 µM
11,CCC(C)c1ccccc1O (stereo not given),> 92 µM
12,O=[N+]([O-])c1cccc(Cl)c1Cl,> 92 µM
13,CCCN(CCC)C(=O)SCC,> 92 µM
14,NC1=NC(S)C2N=CN=C2N1 (stereo not given),1.39 µM (active)
15,CCO[Si](CCCN)(OCC)OCC,> 92 µM
16,C1OCOCO1,> 92 µM
17,O=NO,> 92 µM
18,O=C(O)c1ccc(O)cc1O,> 92 µM
19,COc1cc(/C=C/c2ccccc2)oc(=O)c1,> 92 µM
20,C=CCc1ccc(OC)c(OC)c1,> 92 µM

row,SMILES,Potency
1,CCCCCCCCO,> 92 µM
2,C=Cc1ccccc1Cl,> 92 µM
3,C[C@H](CCC(=O)O)[C@H]1CC[C@H]2[C@@H]3CC[C@@H]4C[C@H](O)CC[C@]4(C)[C@H]3CC[C@]12C,> 92 µM
4,S=C1NC=NC2N=CNC12 (stereo not given),1.03 µM (active)
5,C=CC(=C)CCC=C(C)C,> 92 µM
6,Cc1ccc([N+](=O)[O-])cc1N,> 92 µM
7,CC1=CC(C)(C)Nc2ccccc21,> 92 µM
8,c1ccc2scnc2c1,> 92 µM
9,COCC(=O)O,> 92 µM
10,CCC(O)OC(O)CC (stereo not given),> 92 µM
11,O=C(O)c1ccccc1C(c1ccc(O)cc1)c1ccc(O)cc1,> 92 µM
12,CC12CCC(CC1=O)C2(C)C (stereo not given),> 92 µM
13,Nc1ccc(Cl)cc1Cl,> 92 µM
14,O=C(O)CC(C(=O)O)C(CC(=O)O)C(=O)O (stereo not given),> 92 µM
15,COC(=O)CCCCC(=O)OC,> 92 µM
16,O=C(O)c1ccccc1,> 92 µM
17,Cc1ccc(N)c([N+](=O)[O-])c1,> 92 µM
18,ClCCCl,> 92 µM
19,Clc1cc(Cl)c(Cl)cc1Cl,> 92 µM
20,COC(=O)c1ccc(C=O)cc1,> 92 µM
